Test [1] has as its target Vascular endothelial growth factor receptor 3 (Homo sapiens) (UniProt P35916). The note with it: at 10 µM.
For test [2], the target named is Macrophage colony-stimulating factor 1 receptor (Homo sapiens) (UniProt P07333). The settings on record: at 1 µM.
For test [3] the target is unchanged. The settings on record: at 10 µM.
In test [4] the target is Tyrosine-protein kinase Fyn (Homo sapiens) (UniProt P06241). The note with it: at 1 µM.
For test [5] the target is unchanged. The note with it: at 10 µM.
Test [6] has as its target T1, Mitogen-activated protein kinase kinase kinase kinase 2 (Homo sapiens) (UniProt Q12851).
T1 sequence (whole entry): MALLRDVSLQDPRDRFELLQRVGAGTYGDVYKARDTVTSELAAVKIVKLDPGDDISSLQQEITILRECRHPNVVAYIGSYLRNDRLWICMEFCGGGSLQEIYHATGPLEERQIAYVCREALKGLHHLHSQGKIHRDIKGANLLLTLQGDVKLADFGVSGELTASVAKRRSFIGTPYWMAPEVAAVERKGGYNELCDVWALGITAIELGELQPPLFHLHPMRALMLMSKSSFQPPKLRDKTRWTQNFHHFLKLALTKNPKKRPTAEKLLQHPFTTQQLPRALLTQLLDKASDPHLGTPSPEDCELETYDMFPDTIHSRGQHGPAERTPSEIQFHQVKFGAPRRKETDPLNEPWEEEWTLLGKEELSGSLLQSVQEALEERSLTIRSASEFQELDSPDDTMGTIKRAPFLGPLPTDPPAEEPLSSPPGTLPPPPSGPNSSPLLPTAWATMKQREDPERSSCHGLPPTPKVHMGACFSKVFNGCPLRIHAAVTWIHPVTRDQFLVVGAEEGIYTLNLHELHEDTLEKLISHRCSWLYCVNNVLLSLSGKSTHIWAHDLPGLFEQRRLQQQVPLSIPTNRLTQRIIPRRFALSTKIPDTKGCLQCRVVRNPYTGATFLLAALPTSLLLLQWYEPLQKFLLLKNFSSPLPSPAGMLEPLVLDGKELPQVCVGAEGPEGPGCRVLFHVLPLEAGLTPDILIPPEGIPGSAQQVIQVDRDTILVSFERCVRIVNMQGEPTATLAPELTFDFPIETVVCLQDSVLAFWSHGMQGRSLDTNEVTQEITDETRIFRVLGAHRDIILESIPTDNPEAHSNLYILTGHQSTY
The settings on record: at 1 µM.

Test [7] deals with T1, Mitogen-activated protein kinase kinase kinase kinase 2 (Homo sapiens). The settings on record: at 10 µM.
In test [8] the target is G protein-coupled receptor kinase 5 (Homo sapiens) (UniProt P34947). The note with it: at 10 µM.
G protein-coupled receptor kinase 5 (Homo sapiens), sequence (P34947 whole entry, looked up): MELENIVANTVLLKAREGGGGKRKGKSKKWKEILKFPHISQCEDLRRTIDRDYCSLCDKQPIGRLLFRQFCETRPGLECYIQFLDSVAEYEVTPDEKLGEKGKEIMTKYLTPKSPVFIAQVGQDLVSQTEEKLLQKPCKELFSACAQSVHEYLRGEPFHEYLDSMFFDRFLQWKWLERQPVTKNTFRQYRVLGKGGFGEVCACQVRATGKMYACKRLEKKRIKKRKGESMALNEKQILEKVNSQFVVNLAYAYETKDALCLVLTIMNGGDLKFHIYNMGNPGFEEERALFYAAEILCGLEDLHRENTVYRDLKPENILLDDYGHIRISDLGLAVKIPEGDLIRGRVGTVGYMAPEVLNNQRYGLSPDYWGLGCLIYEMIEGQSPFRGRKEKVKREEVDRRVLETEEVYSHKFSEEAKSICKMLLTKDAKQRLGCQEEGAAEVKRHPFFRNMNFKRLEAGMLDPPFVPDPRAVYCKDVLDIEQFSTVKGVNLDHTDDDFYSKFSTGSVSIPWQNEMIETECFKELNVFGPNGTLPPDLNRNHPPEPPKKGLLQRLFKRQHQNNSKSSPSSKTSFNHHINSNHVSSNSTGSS
For test [9], the target named is G protein-coupled receptor kinase 6 (Homo sapiens) (UniProt P43250). The settings on record: at 10 µM.
The target of test [10] is T2, Rhodopsin kinase GRK7 (Homo sapiens) (UniProt Q8WTQ7).
T2 sequence (whole entry): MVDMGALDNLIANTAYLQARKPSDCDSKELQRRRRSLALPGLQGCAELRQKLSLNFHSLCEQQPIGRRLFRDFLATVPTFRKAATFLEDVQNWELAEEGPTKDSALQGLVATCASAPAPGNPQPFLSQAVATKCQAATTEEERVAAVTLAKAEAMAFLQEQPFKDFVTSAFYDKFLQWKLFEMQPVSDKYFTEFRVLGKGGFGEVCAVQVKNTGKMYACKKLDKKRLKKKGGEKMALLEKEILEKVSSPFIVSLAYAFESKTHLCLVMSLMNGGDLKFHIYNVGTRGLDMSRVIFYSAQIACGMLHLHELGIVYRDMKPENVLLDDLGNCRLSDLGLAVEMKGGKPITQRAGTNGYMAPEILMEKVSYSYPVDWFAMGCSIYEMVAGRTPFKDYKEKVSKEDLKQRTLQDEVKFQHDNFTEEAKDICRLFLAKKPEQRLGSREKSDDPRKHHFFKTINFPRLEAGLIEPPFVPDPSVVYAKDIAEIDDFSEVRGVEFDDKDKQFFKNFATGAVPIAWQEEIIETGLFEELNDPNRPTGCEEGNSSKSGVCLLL
The settings on record: at 1 µM.

Test [11] concerns the target T2, Rhodopsin kinase GRK7 (Homo sapiens). The settings on record: at 10 µM.
Test [12] concerns the target Glycogen synthase kinase-3 alpha (Homo sapiens) (UniProt P49840). The note with it: at 10 µM.
Test [13] concerns the target Glycogen synthase kinase-3 beta (Homo sapiens) (UniProt P49841). The settings on record: at 1 µM.
For test [14] the target is unchanged. The settings on record: at 10 µM.
Test [15] has as its target Homeodomain-interacting protein kinase 1 (Homo sapiens) (UniProt Q86Z02). The settings on record: at 1 µM.
The target is the same in test [16]. The note with it: at 10 µM.
Test [17] addresses Homeodomain-interacting protein kinase 2 (Homo sapiens) (UniProt Q9H2X6). The note with it: at 1 µM.
For test [18] the target is unchanged. The note with it: at 10 µM.
The target of test [19] is Homeodomain-interacting protein kinase 3 (Homo sapiens) (UniProt Q9H422). The note with it: at 1 µM.
Homeodomain-interacting protein kinase 3 (Homo sapiens), sequence (Q9H422 whole entry, looked up): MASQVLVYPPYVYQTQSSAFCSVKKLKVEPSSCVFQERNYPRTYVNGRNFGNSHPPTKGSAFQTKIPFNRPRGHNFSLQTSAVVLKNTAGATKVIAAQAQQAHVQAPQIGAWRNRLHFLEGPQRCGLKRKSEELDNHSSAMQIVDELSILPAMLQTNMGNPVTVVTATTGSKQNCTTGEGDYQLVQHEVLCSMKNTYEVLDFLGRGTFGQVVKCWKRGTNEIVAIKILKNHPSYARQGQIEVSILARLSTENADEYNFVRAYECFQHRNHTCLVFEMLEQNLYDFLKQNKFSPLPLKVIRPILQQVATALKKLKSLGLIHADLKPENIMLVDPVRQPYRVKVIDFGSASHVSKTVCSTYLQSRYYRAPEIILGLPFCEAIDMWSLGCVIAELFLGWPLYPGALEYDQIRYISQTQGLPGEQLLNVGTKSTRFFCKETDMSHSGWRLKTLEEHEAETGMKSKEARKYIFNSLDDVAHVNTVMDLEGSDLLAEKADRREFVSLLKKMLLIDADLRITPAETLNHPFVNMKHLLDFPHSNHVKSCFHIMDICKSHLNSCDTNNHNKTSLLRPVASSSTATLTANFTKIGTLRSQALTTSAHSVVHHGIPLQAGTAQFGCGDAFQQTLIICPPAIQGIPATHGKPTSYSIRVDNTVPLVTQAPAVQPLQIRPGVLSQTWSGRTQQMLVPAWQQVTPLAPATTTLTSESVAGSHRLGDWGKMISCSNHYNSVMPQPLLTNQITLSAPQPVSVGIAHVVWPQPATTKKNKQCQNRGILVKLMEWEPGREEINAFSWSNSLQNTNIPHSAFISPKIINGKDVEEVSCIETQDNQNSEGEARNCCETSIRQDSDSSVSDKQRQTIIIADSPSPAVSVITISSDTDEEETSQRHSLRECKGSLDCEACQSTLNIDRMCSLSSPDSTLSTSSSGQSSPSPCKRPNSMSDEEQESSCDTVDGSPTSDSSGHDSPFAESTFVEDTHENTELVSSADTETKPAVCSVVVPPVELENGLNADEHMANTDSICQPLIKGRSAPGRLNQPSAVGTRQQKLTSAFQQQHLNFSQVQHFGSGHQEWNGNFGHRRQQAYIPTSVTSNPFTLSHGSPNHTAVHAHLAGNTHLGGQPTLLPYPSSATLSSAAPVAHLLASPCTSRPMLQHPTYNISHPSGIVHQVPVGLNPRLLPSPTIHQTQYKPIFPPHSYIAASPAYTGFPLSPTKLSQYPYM
Test [20] addresses Glycogen synthase kinase-3 alpha (Homo sapiens) (UniProt P49840). The settings on record: at 1 µM.

Glycogen synthase kinase-3 beta (Homo sapiens), sequence (P49841 whole entry, looked up): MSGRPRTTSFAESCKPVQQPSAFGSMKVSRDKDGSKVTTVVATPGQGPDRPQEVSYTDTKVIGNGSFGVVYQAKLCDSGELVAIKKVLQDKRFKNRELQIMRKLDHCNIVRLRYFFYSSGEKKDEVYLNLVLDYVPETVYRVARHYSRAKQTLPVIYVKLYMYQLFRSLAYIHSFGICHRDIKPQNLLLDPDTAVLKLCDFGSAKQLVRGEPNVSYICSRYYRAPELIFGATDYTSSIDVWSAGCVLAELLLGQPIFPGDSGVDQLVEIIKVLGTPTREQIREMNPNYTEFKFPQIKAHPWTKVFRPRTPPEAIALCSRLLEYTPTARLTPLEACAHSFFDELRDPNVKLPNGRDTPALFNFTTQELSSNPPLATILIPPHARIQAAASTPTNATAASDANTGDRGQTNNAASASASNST
Macrophage colony-stimulating factor 1 receptor (Homo sapiens), sequence (P07333 whole entry): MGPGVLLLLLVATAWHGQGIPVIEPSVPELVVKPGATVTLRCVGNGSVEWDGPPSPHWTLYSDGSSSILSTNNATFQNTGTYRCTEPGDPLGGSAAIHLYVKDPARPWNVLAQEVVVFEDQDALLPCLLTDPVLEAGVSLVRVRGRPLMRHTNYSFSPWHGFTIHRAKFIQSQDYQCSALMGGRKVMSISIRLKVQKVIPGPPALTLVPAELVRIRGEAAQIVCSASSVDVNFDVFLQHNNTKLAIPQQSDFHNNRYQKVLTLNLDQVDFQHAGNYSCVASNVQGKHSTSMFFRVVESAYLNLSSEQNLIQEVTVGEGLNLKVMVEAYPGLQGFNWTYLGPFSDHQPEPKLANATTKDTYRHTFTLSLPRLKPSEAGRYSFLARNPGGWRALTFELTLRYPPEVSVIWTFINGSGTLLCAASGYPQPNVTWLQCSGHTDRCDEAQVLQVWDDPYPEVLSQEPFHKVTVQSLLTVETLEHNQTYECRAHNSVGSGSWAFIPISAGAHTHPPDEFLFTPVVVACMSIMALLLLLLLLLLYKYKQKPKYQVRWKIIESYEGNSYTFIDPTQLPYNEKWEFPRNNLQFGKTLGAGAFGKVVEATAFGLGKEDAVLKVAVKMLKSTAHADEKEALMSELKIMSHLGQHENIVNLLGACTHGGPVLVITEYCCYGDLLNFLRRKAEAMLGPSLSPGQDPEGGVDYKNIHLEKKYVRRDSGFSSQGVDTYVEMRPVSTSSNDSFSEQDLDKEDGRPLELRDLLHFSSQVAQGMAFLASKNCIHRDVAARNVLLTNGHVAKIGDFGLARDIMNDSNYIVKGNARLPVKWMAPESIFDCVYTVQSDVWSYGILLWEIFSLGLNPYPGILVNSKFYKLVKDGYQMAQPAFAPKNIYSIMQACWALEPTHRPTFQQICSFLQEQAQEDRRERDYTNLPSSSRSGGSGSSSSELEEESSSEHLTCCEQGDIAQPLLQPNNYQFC
Vascular endothelial growth factor receptor 3 (Homo sapiens), sequence (P35916 whole entry): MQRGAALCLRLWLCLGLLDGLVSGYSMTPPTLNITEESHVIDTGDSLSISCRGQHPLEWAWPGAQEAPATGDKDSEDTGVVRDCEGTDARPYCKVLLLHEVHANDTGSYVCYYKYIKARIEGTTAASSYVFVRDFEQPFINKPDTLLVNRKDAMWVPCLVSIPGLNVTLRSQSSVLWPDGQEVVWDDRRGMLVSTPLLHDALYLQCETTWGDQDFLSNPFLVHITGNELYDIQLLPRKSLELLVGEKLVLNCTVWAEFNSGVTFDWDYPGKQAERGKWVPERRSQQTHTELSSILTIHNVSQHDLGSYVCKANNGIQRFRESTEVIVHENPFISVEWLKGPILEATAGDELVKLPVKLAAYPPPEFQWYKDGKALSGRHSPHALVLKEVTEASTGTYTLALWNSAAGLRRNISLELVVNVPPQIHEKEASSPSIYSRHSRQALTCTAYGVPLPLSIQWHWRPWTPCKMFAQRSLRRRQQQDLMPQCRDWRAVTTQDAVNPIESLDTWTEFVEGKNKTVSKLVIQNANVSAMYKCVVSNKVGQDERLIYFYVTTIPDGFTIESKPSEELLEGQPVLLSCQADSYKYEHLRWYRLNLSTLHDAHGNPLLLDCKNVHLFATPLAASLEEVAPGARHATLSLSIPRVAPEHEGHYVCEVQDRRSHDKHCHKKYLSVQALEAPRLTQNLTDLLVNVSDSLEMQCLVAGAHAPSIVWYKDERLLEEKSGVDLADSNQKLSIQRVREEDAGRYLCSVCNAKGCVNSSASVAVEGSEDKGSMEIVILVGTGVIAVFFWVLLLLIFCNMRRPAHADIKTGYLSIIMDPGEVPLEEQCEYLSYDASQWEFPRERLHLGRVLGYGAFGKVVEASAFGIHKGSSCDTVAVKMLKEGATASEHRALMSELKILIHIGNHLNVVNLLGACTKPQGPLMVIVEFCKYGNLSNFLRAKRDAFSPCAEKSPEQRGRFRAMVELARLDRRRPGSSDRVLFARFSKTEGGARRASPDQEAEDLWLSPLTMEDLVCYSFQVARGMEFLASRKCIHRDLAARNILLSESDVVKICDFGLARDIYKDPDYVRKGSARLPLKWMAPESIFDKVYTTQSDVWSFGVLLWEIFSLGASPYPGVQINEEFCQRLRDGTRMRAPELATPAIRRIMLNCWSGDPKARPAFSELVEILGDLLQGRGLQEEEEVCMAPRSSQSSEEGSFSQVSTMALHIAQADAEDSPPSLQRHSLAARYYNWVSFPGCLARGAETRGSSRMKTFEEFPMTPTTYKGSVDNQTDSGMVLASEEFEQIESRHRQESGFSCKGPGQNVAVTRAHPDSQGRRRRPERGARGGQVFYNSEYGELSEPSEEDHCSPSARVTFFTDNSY
Glycogen synthase kinase-3 alpha (Homo sapiens), sequence (P49840 2-483 limits assumed): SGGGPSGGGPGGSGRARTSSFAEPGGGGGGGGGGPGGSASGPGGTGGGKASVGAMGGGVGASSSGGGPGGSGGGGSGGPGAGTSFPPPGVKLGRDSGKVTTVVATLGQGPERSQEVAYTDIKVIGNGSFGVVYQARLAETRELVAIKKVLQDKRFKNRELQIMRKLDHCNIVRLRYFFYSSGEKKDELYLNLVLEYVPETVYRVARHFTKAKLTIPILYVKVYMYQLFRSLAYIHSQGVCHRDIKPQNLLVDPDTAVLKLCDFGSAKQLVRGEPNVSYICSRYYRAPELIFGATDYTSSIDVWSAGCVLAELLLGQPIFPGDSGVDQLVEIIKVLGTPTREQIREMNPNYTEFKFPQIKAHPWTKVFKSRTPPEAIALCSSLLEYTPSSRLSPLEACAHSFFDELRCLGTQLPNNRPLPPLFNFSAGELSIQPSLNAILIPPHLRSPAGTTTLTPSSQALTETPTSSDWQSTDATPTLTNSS

Regarding `c1ccc2c(-c3ccncc3)c[nH]c2c1`, the residual activity in test [1] was determined as 60%; in [2], 110%; in test [3] it was 92%; in test [4] it was 89%; in test [5], 78%; in test [6] it was 86%. In addition, the residual activity in [7] stood at 50%; in [8] it was 97%; in [9], 83%; in test [10], 96%; in [11] it was 79%; in test [12] it was 135%. The residual activity amounted to 94% in test [13]; 88% in test [14]; 95% in test [15]; 98% in [16]; 100% in test [17]; 85% in test [18]. In addition, the residual activity in test [19] was found to be 95%.
With `N#Cc1cnc2cnc(NCc3cccnc3)cc2c1Nc1ccc(F)c(Cl)c1`, the residual activity in test [1] is 2%; in test [2], 58%; in test [3], 60%; in test [4], 87%; in [5], 74%; in [7], 3%. Further, the residual activity amounted to 91% in [8]; 120% in test [10]; 94% in test [11]; 46% in test [20]; 39% in [12]; 62% in [13]. For the same compound, the residual activity was 42% in test [14], 94% in test [17] and 84% in test [18].
For `COc1cc2ncc(-c3ccccc3)nc2cc1OC`, the residual activity was 17% in test [1]; 30% in [2]; 7% in test [3]; 84% in test [5]; 96% in test [6]; 90% in test [7]. The residual activity stood at 91% in [9]; 93% in test [13]; 138% in test [14]; 96% in test [17]; 97% in test [18]; 100% in [19].
Consider `COc1cc2ncnc(Nc3ccc(Oc4ccccc4)cc3)c2cc1OC`, for which the residual activity in test [1] was determined as 0%; in test [2] it was 49%; in test [3], 53%; in test [4], 2%; in test [5], 0%; in test [8], 104%. The residual activity worked out at 88% in [9]; 103% in [10]; 92% in [11]; 91% in test [20]; 178% in [12]; 84% in [13]. In addition, the residual activity in [14] was determined as 97%; in test [15] it was 102%; in test [16] it was 106%; in test [17] it was 99%; in test [18], 99%; in test [19], 94%.
For the compound `Nc1nc(Nc2ccc(S(N)(=O)=O)cc2)nn1C(=S)Nc1c(F)cccc1F`, the residual activity in test [1] was -1%; in test [2], 5%; in test [3], 0%; in test [4], 6%; in [5], -1%; in test [6] it was 1%. Also, the residual activity is -1% in test [7]; 30% in test [8]; 3% in test [20]; 2% in test [12]; 4% in test [13]; 0% in test [14]. The residual activity is 30% in test [15]; 47% in test [16]; 12% in test [17]; 0% in [18]; 25% in test [19].
Take `O=C1NC(=O)/C(=C\c2ccc3nccnc3c2)S1`: the residual activity was found to be 70% in [1]; 126% in [2]; 112% in [3]; 83% in test [4]; 79% in [5]; 75% in [6]. For the same compound, the residual activity stood at 26% in test [7]; 82% in [8]; 79% in test [9]; 87% in [10]; 55% in test [11]; 90% in test [20]. Also, the residual activity came to 51% in [12]; 85% in [13]; 54% in test [14]; 83% in test [15]; 28% in [16]; 49% in test [17]. Moreover, the residual activity in test [18] came out at 7%; in test [19], 53%.
Regarding `CC(=O)c1ccc(N2CCOCC2)cc1O`, the residual activity in test [1] is 88%; in test [4], 80%; in test [5], 96%; in [6], 91%; in test [7], 89%; in test [8] it was 86%. The residual activity in test [9] came out at 91%; in test [10], 95%; in test [11], 90%; in [13] it was 101%; in test [14], 109%; in [15] it was 97%. Also, the residual activity came out at 104% in [16], 100% in [17], 94% in test [18] and 95% in test [19].
Regarding `CO[C@H]1C[C@@H]2CC[C@@H](C)[C@@](O)(O2)C(=O)C(=O)N2CCCC[C@H]2C(=O)O[C@H]([C@H](C)C[C@@H]2CC[C@@H](O)[C@H](OC)C2)CC(=O)[C@H](C)/C=C(\C)[C@@H](O)[C@@H](OC)C(=O)[C@H](C)C[C@H](C)/C=C/C=C/C=C/1C`, the residual activity in test [1] came to 106%; in [2], 85%; in test [3], 65%; in test [4], 88%; in test [5], 95%; in test [6], 85%. For the same compound, the residual activity stood at 79% in [7]; 99% in test [8]; 83% in test [9]; 94% in [10]; 86% in test [11]; 117% in test [20]. For the same compound, the residual activity is 193% in test [12]; 96% in test [13]; 91% in test [15]; 101% in [16]; 103% in test [17]; 99% in [18]. For the same compound, the residual activity in test [19] was 91%.
